Among the data in PubChem BioAssay (EPA / NIEHS) are outcome and AC50 values, retold here.

Activity calls are given as the source filed them. The calls were made as follows: active = hit-call score of the fitted dose curve at least 0.9, where 1 is the maximum; inactive = score below 0.9.

Read-out in this experiment: Thrombomodulin, THBD (gene 7056)
The experiment in a line: BSK_CASM3C_Thrombomodulin: BioMAP Diversity Plus: CASM3C Assay for Thrombomodulin Biomarker Activity (AID 2283051).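 Also: thrombomodulin protein level measured by ELISA 24 h after dosing.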 The settings on record: primary human coronary artery smooth muscle cells; actives raise or lower the signal.
`COCCOC[C@H](CC1(C(=O)NC2CCC(C(=O)O)CC2)CCCC1)C(=O)Oc1ccc2c(c1)CCC2` (some centres undefined): the result was inactive.

As to `COc1cc(-c2nc(NC(=O)c3cc4cc(C)cc(C)c4n3CC(=O)O)sc2CCC2CCCCC2)c(OC)cc1Cl`, the result was inactive.

With `NCC1(Cc2noc(=O)[nH]2)CCCCC1`, the result was inactive.

On to `CCCCC(CC)COC(=O)CC(C(=O)OCC(CC)CCCC)S(=O)(=O)O` (centres undefined), for which the result was inactive.

Consider `CCOC(=O)CCC(=O)OCC`, for which the result was inactive.

As for `Nc1ccc(S(=O)(=O)c2ccc(N)cc2)cc1`, the result was inactive.

Take `CC(C)c1ccc(C(=O)N=C(N)N)cc1S(C)(=O)=O`: the outcome was inactive.

As to `CCCCCCOCCO`, the result was inactive.

As to `CC(CO)OC(C)CO` (centres undefined) (tested in a mixture with another compound), the outcome was inactive.

`COc1cc(C=O)ccc1O`: the outcome was inactive.

Take `c1cc(-c2ccncc2)ccn1`: the result was inactive.

For the compound `CCNc1cccc(C)c1`, the result was inactive.

Take `CN1CCN(Cc2cc(-c3ccc4[nH]c(=O)oc4c3)co2)[C@@H](c2ccc(F)cc2)C1`: the outcome was inactive.

On to `Cc1nc(-c2ccc3c(c2)CCN(CCC2CCC(NC(=O)/C=C/c4ccc(F)cc4)CC2)CC3)no1` (centres undefined), for which the outcome was inactive.

Turning to `O=c1c(O)c(-c2ccc(O)c(O)c2)oc2cc(O)cc(O)c12`, the outcome was inactive.

In the case of `CN[C@H]1CC[C@@H](c2ccc(Cl)c(Cl)c2)c2ccc(S(N)(=O)=O)cc21`, the result was inactive.

Take `CCCCN(CCCC)CCCC`: the outcome was inactive.

`COC(=O)c1ccc(O)cc1`: the result was inactive.

As to `CC1=C(/C=C/C(C)=C/C=C/C(C)=C/CO)C(C)(C)CCC1`, the AC50 (commonly the concentration at which the activity in the assay is half-maximal) was 12.2 µM (active).

As to `CNC(=O)[C@H]1O[C@@H](n2cnc3c(NCc4cc(Cl)ccc4OCc4cc(C)no4)ncnc32)[C@H](O)[C@@H]1N`, the outcome was inactive.

Regarding `Cc1cc(=O)[nH]c(=S)[nH]1`, the result was inactive.

Consider `CCCCc1ccc2c(n1)[C@@H](c1ccc(OC)cc1C[C@H](C)C(=O)O)[C@H](C(=O)O)[C@H]2c1ccc2c(c1)OCO2`, for which the result was inactive.

In the case of `FC(F)(F)C(F)(F)C(F)(F)C(F)(F)C(F)(F)C(F)(F)CCI`, the result was inactive.

Regarding `C=CCOC(=O)c1ccccc1C(=O)OCC=C`, the outcome was inactive.

Take `O=[N+]([O-])C(CO)(CO)CO`: the outcome was inactive.

For `Oc1ccc2ccccc2c1N=Nc1ccccc1`, the AC50 was 1.36 µM (active).

In the case of `O=C(N[C@@H](Cc1ccccc1)[C@@H](O)C(=O)N1C[C@@H](O)[C@@H](O)C1)c1cc2cc(Cl)ccc2[nH]1`, the outcome was inactive.

`CCCCCCCCCCCCCCCC`: the outcome was inactive.

Consider `CCCCCCCCCCC`, for which the outcome was inactive.
